Measured values: PubChem BioAssay (Tox21)
Several values for one entry are separate records, joined by “and”; a condition that tells them apart may be missing. Equal values may be shown once. Records with an inconclusive call do not appear. The source holds several records for some structures; these can differ, active in one and inactive in another. Activity calls are given as the source filed them. Unless noted, calls come from the whole dose curve; as a rule, active = well fitted curve in the direction sought with a large enough effect in the repeat runs; inconclusive = weak or mixed curves; inactive = no such curve, though single readings can be large; an effect the other way counts as inactive or inconclusive.

Tests used:
[1] = qHTS assay to identify small molecule antagonists of the glucocorticoid receptor (GR) signaling pathway - cell viability counter screen (AID 720693); note: nearly all actives have a fitted effect of over 55% in size
[2] = qHTS assay for identifying genotoxic compounds that show differential cytotoxicity against isogenic chicken DT40 cell lines with known DNA damage response pathways - wild type cell line (AID 743012); note: nearly all actives have a fitted effect of over 60% in size; note: potency is the fitted concentration of half-maximal effect
How it was run: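 Wild-type DT40 cells (300/well) exposed to compounds for 40 hours at 37 C/5% CO2. Viability read by CellTiter-Glo luminescence after 30 min at room temperature.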

[3] = qHTS assay for identifying genotoxic compounds that show differential cytotoxicity against isogenic chicken DT40 cell lines with known DNA damage response pathways - Rev3 mutant cell line (AID 743014); note: nearly all actives have a fitted effect of over 55% in size; note: potency is the fitted concentration of half-maximal effect
[4] = qHTS assay for identifying genotoxic compounds that show differential cytotoxicity against isogenic chicken DT40 cell lines with known DNA damage response pathways - Rad54/Ku70 mutant cell line (AID 743015); note: nearly all actives have a fitted effect of over 60% in size; note: potency is the fitted concentration of half-maximal effect
[5] = qHTS assay to identify small molecule antagonists of the androgen receptor (AR) signaling pathway - cell viability counter screen (AID 743033; note: nearly all actives have a fitted effect of over 45% in size)
[6] = qHTS assay to identify small molecule antagonists of the androgen receptor (AR) signaling pathway using the MDA cell line - cell viability counter screen (AID 743041; note: nearly all actives have a fitted effect of over 45% in size)
How it was run: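 Cells were plated at 3,000 per well and left 5 h. Compounds in DMSO were then pinned in, followed by R1881. After 16 h at 37C, CellTiter-Fluor fluorescence gave viability.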

[7] = qHTS assay to identify small molecule antagonists of the thyroid receptor (TR) signaling pathway - cell viability counter screen (AID 743064); note: nearly all actives have a fitted effect of over 50% in size
How it was run: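 Viability of T3-stimulated (1 nM final) GH3.TRE-Luc cells is measured by CellTiter-Fluor fluorescence after 23.5 h compound exposure at 37 °C plus 30 min reagent incubation.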

[8] = qHTS assay to identify small molecule antagonists of the thyroid receptor (TR) signaling pathway (AID 743065); note: nearly all actives have a fitted effect of over 55% in size; note: potency is the fitted concentration of half-maximal effect
How it was run: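 Antagonism measured as loss of luciferase signal in GH3 cells stably carrying a TRE-luciferase reporter, co-treated with compound and T3 (1 nM final) for 23.5 h at 37 C. Viability was read in the same well by CellTiter-Fluor.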

[9] = test system: thyroid hormone receptor (rat, GH3 cells); assay: qHTS assay to identify small molecule agonists of the thyroid receptor (TR) signaling pathway (AID 743066; calls by dose curve)
[10] = target: Estrogen receptor (Homo sapiens) (UniProt P03372); assay: qHTS assay to identify small molecule antagonists of the estrogen receptor alpha (ER-alpha) signaling pathway (AID 743069; active = well fitted curve in the direction sought with a large enough effect in the signal ratio in the repeat runs, not every such curve was filed as active; the % refers to the signal ratio)
Sequence of Estrogen receptor (Homo sapiens) (P03372 whole entry, looked up): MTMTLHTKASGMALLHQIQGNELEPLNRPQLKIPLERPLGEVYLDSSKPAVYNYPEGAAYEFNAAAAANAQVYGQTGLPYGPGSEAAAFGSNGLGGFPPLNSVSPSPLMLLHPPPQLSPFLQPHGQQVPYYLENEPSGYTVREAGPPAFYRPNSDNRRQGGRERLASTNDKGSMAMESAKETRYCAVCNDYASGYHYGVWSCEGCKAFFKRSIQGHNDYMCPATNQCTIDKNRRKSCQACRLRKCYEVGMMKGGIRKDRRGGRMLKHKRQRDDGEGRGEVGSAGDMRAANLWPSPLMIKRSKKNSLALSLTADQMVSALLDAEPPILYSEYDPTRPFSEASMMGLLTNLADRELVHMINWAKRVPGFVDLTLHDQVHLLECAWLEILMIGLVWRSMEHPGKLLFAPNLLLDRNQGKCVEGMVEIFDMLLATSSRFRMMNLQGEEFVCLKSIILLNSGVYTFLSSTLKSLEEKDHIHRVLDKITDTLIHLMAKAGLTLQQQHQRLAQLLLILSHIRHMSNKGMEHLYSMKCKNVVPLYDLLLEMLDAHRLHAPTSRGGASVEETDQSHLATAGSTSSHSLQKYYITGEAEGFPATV
How it was run: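 ER-alpha-UAS-bla GripTite HEK293 line; 2% charcoal-stripped FBS overnight; plated, 4 hr 37C/5% CO2; cpd in DMSO + 17beta-estradiol, 18 hr 37C; LiveBLAzer B/G FRET substrate 2 hr RT; fluorescence intensity.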

[11] = qHTS assay to identify small molecule antagonists of the estrogen receptor alpha (ER-alpha) signaling pathway - cell viability counter screen (AID 743074; calls by dose curve;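 note: HEK293 cells carrying ER-alpha-UAS-bla reporter stimulated with 17beta-estradiol; nearly all actives have a fitted effect of over 45% in size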)
[12] = target: Estrogen receptor (Homo sapiens) (UniProt P03372); assay: qHTS assay to identify small molecule agonists of the estrogen receptor alpha (ER-alpha) signaling pathway (AID 743075; calls by dose curve;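 note: HEK293 GripTite cells with ER-alpha and UAS-driven beta-lactamase reporter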)
[13] = qHTS assay to identify small molecule antagonists of the estrogen receptor alpha (ER-alpha) signaling pathway using the BG1 cell line (AID 743080; calls by dose curve;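 note: BG1 cells stimulated with 17beta-estradiol alongside compound; series mostly up to about 70 µM; nearly all actives have a fitted effect of over 25% in size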)
How it was run: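 Endogenous full-length ER-alpha in BG1-Luc-4E2 cells drives a stably integrated 4×ERE luciferase gene; compounds were tested against 17beta-estradiol over 21.5 h, with luminescence and multiplexed viability fluorescence recorded.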

[14] = qHTS assay to identify small molecule antagonists of the estrogen receptor alpha (ER-alpha) signaling pathway using the BG1 cell line - cell viability counter screen (AID 743081);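 note: compound given together with 17beta-estradiol as the ER stimulus; series mostly up to about 70 µM; nearly all actives have a fitted effect of over 45% in size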
Aromatase (Homo sapiens) = Aromatase (Homo sapiens) (UniProt P11511); assay: qHTS assay to identify aromatase inhibitors (AID 743083); note: series mostly up to about 70 µM; nearly all actives have a fitted effect of over 55% in size
Sequence of Aromatase (Homo sapiens) (P11511 whole entry, looked up): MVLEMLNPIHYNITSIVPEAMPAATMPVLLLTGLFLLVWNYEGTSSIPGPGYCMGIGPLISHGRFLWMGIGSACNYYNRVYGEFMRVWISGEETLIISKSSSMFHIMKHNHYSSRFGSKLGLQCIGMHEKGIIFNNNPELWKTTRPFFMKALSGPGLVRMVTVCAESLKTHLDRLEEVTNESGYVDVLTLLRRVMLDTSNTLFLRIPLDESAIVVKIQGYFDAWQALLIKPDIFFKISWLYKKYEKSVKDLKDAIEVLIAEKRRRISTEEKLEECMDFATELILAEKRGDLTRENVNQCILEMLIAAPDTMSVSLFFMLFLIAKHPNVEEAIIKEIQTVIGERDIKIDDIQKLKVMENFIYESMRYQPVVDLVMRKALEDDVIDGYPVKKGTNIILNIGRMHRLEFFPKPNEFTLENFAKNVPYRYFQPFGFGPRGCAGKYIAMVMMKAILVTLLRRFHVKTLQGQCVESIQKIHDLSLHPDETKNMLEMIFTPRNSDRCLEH

[15] = qHTS assay to identify aromatase inhibitors - cell viability counter screen (AID 743084); note: potency is the fitted concentration of half-maximal effect
[16] = target: Estrogen receptor (Homo sapiens) (UniProt P03372); assay: qHTS assay to identify small molecule agonists of the estrogen receptor alpha (ER-alpha) signaling pathway using the BG1 cell line (AID 743079); note: nearly all actives have a fitted effect of over 20% in size
[17] = target: Androgen receptor (Homo sapiens) (UniProt P10275); assay: qHTS assay to identify small molecule agonists of the androgen receptor (AR) signaling pathway (AID 743036; active = well fitted activation curve with a large enough effect in the signal ratio in the repeat runs, with a control signal flat, not every such curve was filed as active; the % refers to the signal ratio)
Sequence of Androgen receptor (Homo sapiens) (P10275 whole entry, looked up): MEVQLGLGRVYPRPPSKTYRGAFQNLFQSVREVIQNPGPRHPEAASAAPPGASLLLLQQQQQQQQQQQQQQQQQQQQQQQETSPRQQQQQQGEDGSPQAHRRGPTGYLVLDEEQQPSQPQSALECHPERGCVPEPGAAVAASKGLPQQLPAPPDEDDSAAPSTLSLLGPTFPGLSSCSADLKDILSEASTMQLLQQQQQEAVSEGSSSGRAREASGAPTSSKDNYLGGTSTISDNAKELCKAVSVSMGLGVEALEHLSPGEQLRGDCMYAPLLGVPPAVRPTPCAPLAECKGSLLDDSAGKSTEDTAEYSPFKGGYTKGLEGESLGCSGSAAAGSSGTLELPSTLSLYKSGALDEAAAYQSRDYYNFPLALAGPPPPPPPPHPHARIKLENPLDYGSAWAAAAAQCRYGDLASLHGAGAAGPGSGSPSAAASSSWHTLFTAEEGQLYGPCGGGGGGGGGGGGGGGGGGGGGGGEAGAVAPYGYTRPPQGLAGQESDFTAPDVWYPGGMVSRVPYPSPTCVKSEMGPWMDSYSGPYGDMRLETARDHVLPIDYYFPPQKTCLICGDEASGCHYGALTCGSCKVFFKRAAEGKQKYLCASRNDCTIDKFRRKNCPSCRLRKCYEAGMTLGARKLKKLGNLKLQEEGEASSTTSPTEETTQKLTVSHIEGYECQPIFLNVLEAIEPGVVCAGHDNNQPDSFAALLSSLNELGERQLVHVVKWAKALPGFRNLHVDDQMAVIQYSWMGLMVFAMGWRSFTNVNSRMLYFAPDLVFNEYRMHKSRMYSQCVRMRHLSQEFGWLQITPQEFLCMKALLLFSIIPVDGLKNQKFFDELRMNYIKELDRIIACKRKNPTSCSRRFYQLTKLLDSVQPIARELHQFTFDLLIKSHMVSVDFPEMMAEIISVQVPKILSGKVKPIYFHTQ
How it was run: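 Screening used 2,000 AR-bla HEK293 cells per well, treated 16 h at 37C with test compounds in DMSO alongside positive and DMSO-only controls; beta-lactamase activity was then read by LiveBLAzer B/G FRET fluorescence after 2 h at room temperature.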

[18] = target: Androgen receptor (Homo sapiens) (UniProt P10275); assay: qHTS assay to identify small molecule agonists of the androgen receptor (AR) signaling pathway using the MDA cell line (AID 743040; note: nearly all actives have a fitted effect of over 20% in size)
How it was run: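 Cells plated, 5 h at 37C/0% CO2; compound or DMSO pinned; 16 h at 37C; ONE-Glo added; luminescence measured after 30 min at room temperature. Reporter line: MDA-kb2 with MMTV-luciferase responsive to AR and GR.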

[19] = target: Androgen receptor (Homo sapiens) (UniProt P10275); assay: qHTS assay to identify small molecule antagonists of the androgen receptor (AR) signaling pathway using the MDA cell line (AID 743042; note: nearly all actives have a fitted effect of over 55% in size)
How it was run: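 Antagonist mode: compounds plus R1881 agonist added to MDA-kb2 AR-luc cells, incubated 16 h at 37C. Luciferase reporter luminescence quantified, with multiplexed CellTiter-Fluor readout for cell viability.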

Measured: Potency

CC(C)c1ccc(C(=O)N=C(N)N)cc1S(C)(=O)=O
not listed: [16] | [17] | [18] | [19]
inactive: all other assays above

CC(C)N=C=NC(C)C
not listed: [12] | [16] | [17] | [18] | [19]
inactive: all other assays above

O=C(O)c1ccc(O)cc1O
not listed: [10] | [12] | [13] | [16] | [17] | [18] | [19]
inactive: all other assays above

SCCc1cnccn1
not listed: [11] | [12] | [16] | [17] | [18] | [19]
inactive: all other assays above

CC(C(=O)O)c1ccc(C(=O)c2cccs2)cc1 (stereo not given)
not listed: [10] | [12] | [13] | [16] | [17] | [18] | [19]
inactive: all other assays above

CCN(CC)CCNC(=O)c1cc(Cl)c(N)cc1OC
not listed: [7] | [10] | [17] | [18] | [19]
inactive: all other assays above

C=CC(=O)O
not listed: [7] | [10] | [17] | [18] | [19]
inactive: all other assays above

Cc1ccc(NC(=O)N(C)C)cc1NC(=O)N(C)C
not listed: [7] | [17] | [18] | [19]
inactive: all other assays above

C=CC(=O)NC(C)C
not listed: [7] | [17] | [18] | [19]
inactive: all other assays above

O=C(O)CO
not listed: [7] | [10] | [17] | [18] | [19]
inactive: all other assays above

C[C@@H]1[C@H](O)[C@@H](C)/C=C/C=C\C=C\C=C\C=C\C=C\C=C\[C@H](O[C@@H]2O[C@H](C)[C@@H](O)[C@H](N)[C@@H]2O)C[C@@H]2O[C@](O)(C[C@@H](O)C[C@@H](O)[C@H](O)CC[C@@H](O)C[C@@H](O)CC(=O)O[C@H]1C)C[C@H](O)[C@H]2C(=O)O (stereo in doubt)
inactive and 34.4 µM (active): [15]
inactive and 61.1 µM (active): [4]
not listed: [7] | [8] | [9] | [17] | [18] | [19]
inactive: all other assays above

CCCCCCCC(=O)OCCCCCC
not listed: [5] | [10] | [12] | [13] | [16]
inactive: all other assays above

O=C(O)CCS
not listed: [7] | [17] | [18] | [19]
inactive: all other assays above

CCCCCCOC(=O)CCCCC
not listed: [7] | [10] | [12] | [13] | [16] | [17] | [18] | [19]
inactive: all other assays above

COc1ccc(/C=C/C(=O)c2ccc(OC)cc2OC)cc1
active: [2] 10.6 µM | [3] 16.8 µM | [4] 18.8 µM | [8] 26.6 µM
inactive: [1] | [5] | [6] | [9] | [11] | [14] | Aromatase (Homo sapiens) | [15]

O=[N+]([O-])c1ccc2ncccc2c1
not listed: [7] | [10] | [17] | [18] | [19]
inactive: all other assays above

CC(CO)(CO)C(=O)O
not listed: [7] | [8] | [9] | [17] | [18] | [19]
inactive: all other assays above

C1CCCCC1
not listed: [7] | [10] | [12] | [13] | [16] | [17] | [18] | [19]
inactive: all other assays above

CC(C)(C)CCCCCCOC(=O)c1ccccc1C(=O)OCCCCCCC(C)(C)C
not listed: [7] | [9] | [11] | [17] | [18] | [19]
inactive: all other assays above

Cc1cccc(C)c1NC(=O)c1cc(S(N)(=O)=O)c(Cl)cc1O
inactive: [1] | [2] | [3] | [4] | [5] | [6] | [8] | [9] | [14] | Aromatase (Homo sapiens) | [15]

CCCC(=O)OC(=O)CCC
inactive: [1] | [2] | [3] | [4] | [5] | [6] | [8] | [9] | [14] | Aromatase (Homo sapiens) | [15]

CC(C)(C)S
not listed: [6] | [17] | [18] | [19]
inactive: all other assays above

CCCc1nc2c(C)cc(-c3nc4ccccc4n3C)cc2n1Cc1ccc(-c2ccccc2C(=O)O)cc1
not listed: [7] | [8] | [10] | [17] | [18] | [19]
inactive: all other assays above

O=c1[nH][nH]c(=O)c2cc([N+](=O)[O-])ccc12
not listed: [7] | [17] | [18] | [19]
inactive: all other assays above

CCOCCC(=O)OCC
not listed: [7] | [10] | [17] | [18] | [19]
inactive: all other assays above
